Inconclusive results are not listed. Active and inactive are the calls of the source. Unless noted, calls come from the whole dose curve.
Columns and labels:
[1] = Cell Viability - BJ (AID 421); settings: BJ fibroblast viability, qHTS;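 note: potency is the fitted concentration of half-maximal effect; cells exposed to compound for 40 hours at 37 °C before readout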
In short: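 Cytotoxicity in human BJ foreskin fibroblasts is scored as loss of cellular ATP after a 40-hour exposure, measured by luciferase luminescence. Controls are DMSO and 100 uM tamoxifen.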

[2] = Cell Viability - Jurkat (AID 426;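 active = dose-dependent loss of cell ATP signal giving a full or clear fitted curve, ranked by lower potency value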; note: potency is the fitted concentration of half-maximal effect); settings: qHTS
In short: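 qHTS, 1536-well; Jurkat E6-1, 5000 cells/well, complete medium; cpd 40 hr, 37 °C; CellTiter-Glo 20 min RT; luminescence. AC50 by Hill fit.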

[3] = Cell Viability - Hek293 (AID 427;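 active = compounds whose dose-response curve shows a full or clear partial loss of cell viability, called from curve shape rather than a numeric limit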;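 note: potency is the fitted concentration of half-maximal effect; cells exposed to compound for 40 hours at 37 °C before reading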); settings: qHTS
In short: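 qHTS, human embryonic kidney (adenovirus-transformed) cells; 40 hr cpd, 37 °C; CellTiter-Glo ATP luminescence. Norm: DMSO = 0, 100 uM tamoxifen = 100% inhibition. Hill-fit AC50.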

[4] = Cell Viability - HepG2 (AID 433); settings: qHTS;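 note: potency is the fitted concentration of half-maximal effect; potency for ATP loss meaning cytotoxicity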
In short: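 HepG2 cells, 1500 per well, treated 40 hr at 37 °C in complete medium; viability from intracellular ATP by CellTiter-Glo luminescence. Normalized to DMSO and 100 uM tamoxifen; AC50 from Hill fit of qHTS concentration-response.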

[5] = Cell Viability - MRC5 (AID 434); settings: MRC5 lung fibroblast viability, qHTS;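 note: potency is the fitted concentration of half-maximal effect; potency reflects cytotoxicity seen as loss of intracellular ATP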
In short: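 qHTS cytotoxicity in human lung fibroblast MRC5 cells; 40 hr treatment, 37 °C; cellular ATP by luciferase luminescence; DMSO = 0%, 100 uM tamoxifen = 100% inhibition; Hill-fit AC50.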

[6] = Cell Viability - SK-N-SH (AID 435); settings: SK-N-SH neuroblastoma cell viability qHTS;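 note: potency is the fitted concentration of half-maximal effect; compound exposure lasted 40 h at 37 °C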
In short: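 SK-N-SH neuroblastoma cells (1500/well) treated 40 h at 37 °C in complete medium; viability read as cellular ATP by CellTiter-Glo luminescence. Normalized to DMSO and 100 uM tamoxifen; AC50 from Hill fits of qHTS concentration-response.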

[7] = target: Mitogen-activated protein kinase 10 (Mus musculus) (UniProt Q61831); test: JNK3 AlphaScreen Assay (AID 530; active = well fitted curve in either direction with a large enough effect, not every such curve was filed as active;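 note: kinase came from lysate of stimulated human HepG2 cells; signal reports phosphorylation of biotinylated GST-cJun 1-79 at Ser73 with 10 µM ATP; % is set by controls: 0 for no effect and ±100 for the full control effect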); settings: JNK3 lysate, c-Jun phosphorylation; series mostly up to 57.1 µM
In short: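 Compound titrations were preincubated 15 minutes at room temperature with substrate, antibody and pre-activated JNK3-containing HepG2 lysate. Reactions were started with 10 uM ATP and stopped with EDTA-containing bead buffer for AlphaScreen detection.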

[8] = Cell Viability - N2a (AID 540; active = well fitted curve in the direction sought with a large enough effect; an effect the other way counts as inactive or inconclusive;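 note: plate controls were DMSO alone for no effect and tamoxifen control for full effect; nearly all actives have a fitted effect of over 45% in size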); settings: N2a mouse neuroblastoma cell viability; activity change, negative = cytotoxicity: at 92.2 µM (top of the series)
In short: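 Luminescent ATP signal (CellTiter-Glo, 20 min at room temperature) served as the viability read-out after N2a cells were treated with compounds for 40 hours at 37 °C. Concentration-response data were fitted to the Hill equation for AC50.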

[9] = Cell Viability - NIH 3T3 (AID 541; active = well fitted curve in the direction sought with a large enough effect; an effect the other way counts as inactive or inconclusive; note: nearly all actives have a fitted effect of over 25% in size; note: potency is the fitted concentration of half-maximal effect;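 for activity change, negative = cytotoxicity: plate controls were DMSO alone for no effect and tamoxifen positive control for full effect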); settings: NIH 3T3 cell viability, qHTS; activity change, negative = cytotoxicity: at 92.2 µM (top of the series)
In short: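 Luminescent ATP signal (CellTiter-Glo) served as the viability read-out after NIH 3T3 cells were exposed to compounds over a concentration range for 40 hr at 37 °C. Hill-equation modelling of concentration-response data gave AC50.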

[10] = Cell Viability - HUV-EC-C (AID 542; active = well fitted curve in the direction sought with a large enough effect; an effect the other way counts as inactive or inconclusive; note: % is set by controls: 0 for no effect and ±100 for the full control effect; nearly all actives have a fitted effect of over 35% in size); settings: HUV-EC-C endothelial cell viability, qHTS; series mostly up to 92.2 µM
In short: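 qHTS cytotoxicity: HUV-EC-C, 1000 cells/well, 5 hr settle, compound 40 hr 37 °C, CellTiter-Glo, luminescence. AC50 via Hill equation.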

Cc1cc(C)cc([N+](=O)[O-])c1
inactive: Potency [1] > 92 µM | Potency [2] > 92 µM | Potency [3] > 92 µM | Potency [4] > 92 µM | Potency [5] > 92 µM | Potency [6] > 92 µM | outcome [7] | activity change, negative = cytotoxicity [8] -7.51% | Potency [9] | Potency [10]

NC(=O)c1cccc([N+](=O)[O-])c1
inactive: Potency [1] > 92 µM | Potency [2] > 92 µM | Potency [3] > 92 µM | Potency [4] > 92 µM | Potency [5] > 92 µM | Potency [6] > 92 µM | outcome [7] | activity change, negative = cytotoxicity [8] -1.6% | Potency [9] | Potency [10]

O=C1NC(=O)c2cc([N+](=O)[O-])ccc21
inactive: Potency [1] > 92 µM | Potency [2] > 92 µM | Potency [3] > 92 µM | Potency [4] > 92 µM | Potency [5] > 92 µM | Potency [6] > 92 µM | outcome [7] | activity change, negative = cytotoxicity [8] -3.32% | Potency [9] | Potency [10]

O=C(O)c1ccc(CO)o1
inactive: Potency [1] > 92 µM | Potency [2] > 92 µM | Potency [3] > 92 µM | Potency [4] > 92 µM | Potency [5] > 92 µM | Potency [6] > 92 µM | outcome [7] | activity change, negative = cytotoxicity [8] -2.4% | Potency [9] | Potency [10]

CC(=O)c1nccs1
inactive: Potency [1] > 92 µM | Potency [2] > 92 µM | Potency [3] > 92 µM | Potency [4] > 92 µM | Potency [5] > 92 µM | Potency [6] > 92 µM | outcome [7] | activity change, negative = cytotoxicity [8] 2.98% | Potency [9] | Potency [10]

CCC=O
inactive: Potency [1] > 92 µM | Potency [2] > 92 µM | Potency [3] > 92 µM | Potency [4] > 92 µM | Potency [5] > 92 µM | Potency [6] > 92 µM | outcome [7] | activity change, negative = cytotoxicity [8] 1.92% | Potency [9] | Potency [10]

Cc1cccc(C(=O)O)c1[N+](=O)[O-]
inactive: Potency [1] > 92 µM | Potency [2] > 92 µM | Potency [3] > 92 µM | Potency [4] > 92 µM | Potency [5] > 92 µM | Potency [6] > 92 µM | outcome [7] | activity change, negative = cytotoxicity [8] 8.99% | Potency [9] | Potency [10]

CCCC(C)CO (stereo not given)
inactive: Potency [1] > 92 µM | Potency [2] > 92 µM | Potency [3] > 92 µM | Potency [4] > 92 µM | Potency [5] > 92 µM | Potency [6] > 92 µM | outcome [7] | activity change, negative = cytotoxicity [8] 3.82% | Potency [9] | Potency [10]

CCCCCCC=O
inactive: Potency [1] > 92 µM | Potency [2] > 92 µM | Potency [3] > 92 µM | Potency [4] > 92 µM | Potency [5] > 92 µM | Potency [6] > 92 µM | outcome [7] | activity change, negative = cytotoxicity [8] -2.45% | Potency [9] | Potency [10]

Nc1cccc(C(F)(F)F)c1
inactive: Potency [1] > 92 µM | Potency [2] > 92 µM | Potency [3] > 92 µM | Potency [4] > 92 µM | Potency [5] > 92 µM | Potency [6] > 92 µM | outcome [7] | activity change, negative = cytotoxicity [8] 0.982% | Potency [9] | Potency [10]

NC(=S)NNC(N)=S
inactive: Potency [1] > 92 µM | Potency [2] > 92 µM | Potency [3] > 92 µM | Potency [4] > 92 µM | Potency [5] > 92 µM | Potency [6] > 92 µM | outcome [7] | activity change, negative = cytotoxicity [8] 4.33% | Potency [9] | Potency [10]

CCOc1ccc(NC(C)=O)cc1N
inactive: Potency [1] > 92 µM | Potency [2] > 92 µM | Potency [3] > 92 µM | Potency [4] > 92 µM | Potency [5] > 92 µM | Potency [6] > 92 µM | outcome [7] | activity change, negative = cytotoxicity [8] -12.5% | Potency [9] | Potency [10]

Nc1cccc(O)c1
inactive: Potency [1] > 92 µM | Potency [2] > 92 µM | Potency [3] > 92 µM | Potency [4] > 92 µM | Potency [5] > 92 µM | Potency [6] > 92 µM | outcome [7] | activity change, negative = cytotoxicity [8] 4.14% | Potency [9] | Potency [10]

CCN(C(=O)N(CC)c1ccccc1)c1ccccc1
active: Potency [9] 7.94 µM
inactive: Potency [1] > 92 µM | Potency [2] > 92 µM | Potency [3] > 92 µM | Potency [4] > 92 µM | Potency [5] > 92 µM | Potency [6] > 92 µM | outcome [7] | activity change, negative = cytotoxicity [8] -13.7% | Potency [10]

CC(C)c1ccccc1
inactive: Potency [1] > 92 µM | Potency [2] > 92 µM | Potency [3] > 92 µM | Potency [4] > 92 µM | Potency [5] > 92 µM | Potency [6] > 92 µM | outcome [7] | activity change, negative = cytotoxicity [8] -8.99% | Potency [9] | Potency [10]

O=[N+]([O-])c1ccc(NCCO)c(OCCO)c1
inactive: Potency [1] > 92 µM | Potency [2] > 92 µM | Potency [3] > 92 µM | Potency [4] > 92 µM | Potency [5] > 92 µM | Potency [6] > 92 µM | outcome [7] | activity change, negative = cytotoxicity [8] -0.601% | Potency [9] | Potency [10]
